Test results taken from the supplement of paper PMC13380429.

Test system: Vero E6 infected with SARS-CoV-2
Assay: inhibition of SARS-CoV-2 cytopathic effect; higher = more antiviral protection, active = above 15
Settings: 48 h

| Compound | inhibition of SARS-CoV-2 cytopathic effect (1 nM) | inhibition of SARS-CoV-2 cytopathic effect (8.33 nM) | inhibition of SARS-CoV-2 cytopathic effect (100 nM) | inhibition of SARS-CoV-2 cytopathic effect (833.33 nM) | inhibition of SARS-CoV-2 cytopathic effect (10000 nM) |
| --- | --- | --- | --- | --- | --- |
| Cc1nnc2n1-c1sc(CCC(=O)N3CCOCC3)cc1C(c1ccccc1Cl)=NC2 [apafant] | 2.67% (inactive) | -1.44% (inactive) | 0.93% (inactive) | 1.94% (inactive) | 29% (active) |
| Cc1c(O)c(=O)n(-c2ccccc2)n1C [4-hydroxy-phenazone] | -1.11% (inactive) | 0.39% (inactive) | 4.58% (inactive) | -1.8% (inactive) | -2.04% (inactive) |
| O=C(O)CNC(=O)C(CS)Cc1ccccc1 (stereo not given) [thiorphan] | -4.27% (inactive) | -1.61% (inactive) | -5.99% (inactive) | -4.04% (inactive) | -6.09% (inactive) |
| O=C(O)c1ccccc1NCCc1ccccc1 [tromaril] | -2.04% (inactive) | 0.78% (inactive) | 1.18% (inactive) | 1.39% (inactive) | 1.35% (inactive) |
| Cc1[nH]c(/C=C2\C(=O)Nc3ccc(S(=O)(=O)Cc4c(Cl)cccc4Cl)cc32)c(C)c1C(=O)N1CCC[C@@H]1CN1CCCC1 | -0.63% (inactive) | -2.66% (inactive) | -1.94% (inactive) | 1.33% (inactive) | 50.2% (active) |
| O=C(c1ccc(Cl)cc1)N(Cc1ccccc1)C1CCCCC1 | -1.58% (inactive) | -1.87% (inactive) | 1.24% (inactive) | -0.21% (inactive) | -2.35% (inactive) |
| OCCNC1CCCc2c1[nH]c1ccc(-c3ccccc3)cc21 (stereo not given) [casin] | -1.66% (inactive) | 3% (inactive) | 1.22% (inactive) | -2.43% (inactive) | 14.4% (inactive) |
| Cc1nc2c(O)cccc2c(=O)[nH]1 | 2.07% (inactive) | 2.96% (inactive) | -2.15% (inactive) | 3.67% (inactive) | 4.88% (inactive) |
| Cn1c(=O)c2c(ncn2CC(=O)Nc2ccc(-c3ccccc3)nn2)n(C)c1=O | 2.25% (inactive) | 0.06% (inactive) | 1.35% (inactive) | 4.8% (inactive) | 7.55% (inactive) |
| NCCC[C@H](N)C(=O)O [ornithine] | -1.52% (inactive) | -1.05% (inactive) | -1.8% (inactive) | -2.37% (inactive) | 2.35% (inactive) |
| COc1cc2ncnc(Nc3ccc(Cl)cc3F)c2cc1OC | 1.92% (inactive) | -0.75% (inactive) | -1.55% (inactive) | -5% (inactive) | -11.2% (inactive) |
| O=C(Nc1ccc([N+](=O)[O-])cc1O)Nc1ccccc1Br | 0.2% (inactive) | -0.25% (inactive) | -0.6% (inactive) | 0.15% (inactive) | -2.06% (inactive) |
| CCn1c(=O)c(-c2cc[nH]n2)cc2c(C)nc(N)nc21 [voxtalisib] | 2.67% (inactive) | 3.03% (inactive) | 1.3% (inactive) | 0.46% (inactive) | -4.32% (inactive) |
| CN(C)C(=O)Oc1cccc([N+](C)(C)C)c1 [neostigmine] | 1.41% (inactive) | 0.51% (inactive) | 0.73% (inactive) | -1.4% (inactive) | -0.84% (inactive) |
| FC(F)(F)Oc1ccc2nc(-c3ccc(OCCOCCOc4ccc(-c5nc6ccc(OC(F)(F)F)cc6[nH]5)nc4)cn3)[nH]c2c1 | -0.41% (inactive) | 1.44% (inactive) | 0.99% (inactive) | 3.47% (inactive) | -6.61% (inactive) |
| N=C(N)NCCC[C@@H](NC(=O)[C@@H]1CCCN1C(=O)[C@@H]1CSSCCC(=O)N[C@@H](Cc2ccc(O)cc2)C(=O)N[C@@H](Cc2ccccc2)C(=O)N[C@@H](CCC(N)=O)C(=O)N[C@@H](CC(N)=O)C(=O)N1)C(=O)NCC(N)=O [desmopressin-acetate] | -0.33% (inactive) | -2.9% (inactive) | 0.69% (inactive) | 0.25% (inactive) | 0.02% (inactive) |
| Cc1c(C(=O)NC2CCCCC2)sc2nc3ccc(N)cc3n12 | 0.16% (inactive) | -2.6% (inactive) | -1.92% (inactive) | -0.52% (inactive) | 0.2% (inactive) |
| Cc1ccc(O)c([C@H](CCN(C(C)C)C(C)C)c2ccccc2)c1 [tolterodine] | 2.11% (inactive) | 1.62% (inactive) | 1.96% (inactive) | -3.34% (inactive) | -2.67% (inactive) |
| CNCCC=C1c2ccccc2C=Cc2ccccc21 [norcyclobenzaprine] | -0.66% (inactive) | 3.83% (inactive) | -2.37% (inactive) | -0.19% (inactive) | -7.92% (inactive) |
